From PubChem BioAssay come the findings set out here.

Activity calls are given as the source filed them.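 The calls were made as follows, unless noted: active = visual image review flags a hit and inhibition of aggregation exceeds 20%; inconclusive = visual hit but inhibition at or below 20%; inactive = no hit on visual image review.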

The nature of experiment [1]: inhibitors of TNFa-induced NFkB p65 translocation, primary screen, imaging, HUVEC, MLSMR starter and 10KST1 sets (AID 438;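 active = inhibition above 20% together with a positive visual image hit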;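 also: compound added about 3h40 before a 20 min TNFalpha stimulation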;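 as to inhibition: signal is the nuclear over cytoplasmic p65 intensity ratio per well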). The conditions noted are these: HUVEC TNFa-induced p65 nuclear translocation; cell count: measured here: nuclei count (cytotoxicity indicator), at 2.08 µM; inhibition: at 2 µM, stronger effect = higher value, 0% TNFa-plus-vehicle, 100% no-TNFa wells.
The nature of experiment [2]: reduction of polyQ htt aggregates in cells – imaging, exon1htt(103Q)mCFP cells, high-content imaging, primary screen (AID 483).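 Also: compound exposure lasted 3 days before fixation.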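 As to nuclei count: percent of the per-plate median nuclei count of sample wells.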 As to conditions: exon1htt(103Q)mCFP cell line, aggregate imaging, at 2 µM; inhibition of aggregation: stronger effect = higher value; nuclei count: measured here: cell count, toxicity.
Experiment [3] in a line: endothelial E-selectin expression blockers – imaging, HUVEC, immunofluorescence, MLSMR starter and 10KST1 sets, primary screen (AID 487;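 active = visually confirmed hit in the image check and inhibition above 20%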;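 as to inhibition: signal is fraction of cell area covered by stained E-selectin grains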;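 as to nuclei count: 100% = median nuclei count of all wells on the same plate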). As to conditions: HUVEC TNFalpha-induced E-selectin immunofluorescence imaging, at 2 µM; inhibition: stronger effect = higher value; nuclei count: measured here: cell number, toxicity.
The target in experiment [4] is Voltage-gated potassium channel subunit beta-2 (Rattus norvegicus) (UniProt P62483). As to the kind of experiment: inhibitors of rat Kvbeta2 reductase activity – biochemical, NADPH fluorescence, primary screen (AID 622;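 active = fluorescence slope higher than the sample average by over 3 SD, cut at about -0.22 in these data, passing the limit was not always enough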;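 also: slope of raw intensity against log time taken from 70 to 1610 s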). As to conditions: recombinant KvBeta, 4-cyanobenzaldehyde reduction, at 10 µM, stronger effect = higher value.
The target is the same in experiment [5]. As to the kind of experiment: enhancers of rat Kvbeta2 NADPH turnover – biochemical, NADPH fluorescence, primary screen (AID 623;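 active = NADPH fluorescence slope more negative than the mean of all samples by about 3 SD, 99.7% confidence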;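 also: fluorescence intensity change per second fitted from 20 to 320 s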). As to conditions: Recombinant KvBeta, NADPH fluorescence decrease slope, 10 min; at 10 µM; stronger effect = lower value.
For experiment [6], the target named is Alpha-2C adrenergic receptor (Homo sapiens) (UniProt P18825). As to the kind of experiment: compounds altering alpha2C-coupled GIRK flux – cell-based, HEK293 alpha2C/GIRK1/2, thallium flux, primary screen (AID 624;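 active = fluorescence slope after compound addition differing from the mean of all screened samples at 99.7% confidence, in either direction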;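 also: slope of fluorescence ratio to pre-addition baseline per second over 15 to 24 s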). As to conditions: thallium flux BTC fluorescence, at 10 µM, actives lie on both sides.
Experiment [7] is described as follows: blockers of RIG-like receptor reporter activation – cell-based, Sendai virus stimulus, luciferase, 10K MLSCN set, TLR/RLR signaling modifier project, primary screen (AID 602276;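 active = inhibition at or above 50% at 10 µM; inactive = inhibition below 50%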;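 also: firefly luciferase from ISG56 promoter only with Renilla not read in this screen; 0% = Sendai virus plus DMSO and 100% = medium plus DMSO without virus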). The conditions noted are these: HEK293 RL24 IRF3 luciferase reporter, at 10 µM, stronger effect = higher value.
A short description of experiment [8]: TLR3 IRF3 reporter activation blockers – cell-based, poly I:C stimulus, luciferase, 10K MLSCN set, primary screen (AID 602277;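 active = inhibition of the reporter signal at or above 50%; inactive = inhibition below 50%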). The conditions noted are these: HEK293-TLR3 RL24 IRF3 luciferase reporter, at 10 µM, stronger effect = higher value. On the technique in general: A reporter such as luciferase makes a cellular process visible.

Sequence of Alpha-2C adrenergic receptor (Homo sapiens) (P18825 whole entry, looked up): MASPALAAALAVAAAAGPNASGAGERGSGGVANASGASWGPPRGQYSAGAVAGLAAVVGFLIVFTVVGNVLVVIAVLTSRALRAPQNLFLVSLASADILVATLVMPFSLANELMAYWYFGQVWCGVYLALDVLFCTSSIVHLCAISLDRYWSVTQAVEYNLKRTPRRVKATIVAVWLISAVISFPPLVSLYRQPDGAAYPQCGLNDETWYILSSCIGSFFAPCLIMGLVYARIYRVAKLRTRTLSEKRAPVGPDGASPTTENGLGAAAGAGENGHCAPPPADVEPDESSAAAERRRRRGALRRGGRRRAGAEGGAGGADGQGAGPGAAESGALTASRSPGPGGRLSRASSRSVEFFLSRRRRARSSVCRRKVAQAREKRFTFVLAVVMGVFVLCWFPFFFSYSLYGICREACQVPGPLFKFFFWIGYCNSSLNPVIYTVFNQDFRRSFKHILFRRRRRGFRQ
Sequence of Voltage-gated potassium channel subunit beta-2 (Rattus norvegicus) (P62483 whole entry, looked up): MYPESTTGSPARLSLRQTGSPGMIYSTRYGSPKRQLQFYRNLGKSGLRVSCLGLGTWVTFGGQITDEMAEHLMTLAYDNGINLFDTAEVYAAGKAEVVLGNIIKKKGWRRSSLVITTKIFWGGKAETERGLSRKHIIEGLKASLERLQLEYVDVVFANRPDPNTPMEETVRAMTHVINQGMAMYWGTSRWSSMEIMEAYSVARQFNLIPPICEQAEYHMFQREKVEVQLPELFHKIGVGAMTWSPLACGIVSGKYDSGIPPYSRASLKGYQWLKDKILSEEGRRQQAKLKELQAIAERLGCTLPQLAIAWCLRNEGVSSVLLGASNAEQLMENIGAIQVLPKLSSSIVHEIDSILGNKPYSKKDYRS

Broadly, the inhibition is the drop in the measured response relative to a control, in per cent. For `Cc1cccc(-n2ncc3c(NCCCO)ncnc32)c1`, the cell count in experiment [1] was found to be 840. Also, the inhibition in experiment [1] is 2.3% (inactive); in experiment [3] it was -2.8% (inactive); in experiment [7], -58.8% (inactive); in experiment [8] it was -193% (inactive). Besides, the inhibition of aggregation in experiment [2] is -32% (inactive). Moreover, the figures for the nuclei count in experiment [2] and in experiment [3] were 101% and 107%, respectively. For the same compound, the fluorescence slope in experiment [4] was -0.582 (inactive). For the same compound, in experiment [5], the NADPH fluorescence slope was -1.5e-05 (inactive). Also, in experiment [6], the slope was 0.00564 (inactive).
For the compound `Cc1ccc2cc(C#N)c(NCCCNC(=O)C3CCCO3)nc2c1` (centres undefined), the cell count in experiment [1] is 271. The inhibition in experiment [1] is -2.8% (inactive); in experiment [3] it was -25.3% (inactive); in experiment [7] it was 9.51% (inactive); in experiment [8], 10.8% (inactive). Moreover, in experiment [2], the inhibition of aggregation was -8.8% (inactive). The nuclei count in experiment [2] worked out at 82.7%; in experiment [3], 116%. Besides, the fluorescence slope in experiment [4] was -0.476 (inactive). Moreover, the NADPH fluorescence slope in experiment [5] is -9.9e-05 (inactive). Further, the slope in experiment [6] was 0.00509 (inactive).
As to `c1ccc(Cn2nnc3c(N4CCCCCC4)ncnc32)cc1`, the cell count in experiment [1] amounted to 525. Besides, the inhibition was -4.2% (inactive) in experiment [1], -63.4% (inactive) in experiment [3], -20.2% (inactive) in experiment [7] and -76.6% (inactive) in experiment [8]. The inhibition of aggregation in experiment [2] was 35.8% (inactive). Further, the nuclei count turned out to be 76.5% in experiment [2] and 95.6% in experiment [3]. The fluorescence slope in experiment [4] is -0.55 (inactive). Besides, the NADPH fluorescence slope in experiment [5] is -2.5e-05 (inactive). Besides, the slope in experiment [6] is 0.0062 (inactive).
As for `O=C(NCCCN1CCOCC1)c1cc(-c2ccc(O)cc2)on1`, the cell count in experiment [1] came to 614. In addition, the inhibition in experiment [1] is -1.6% (inactive); in experiment [3], -46.9% (inactive); in experiment [7], 2.55% (inactive); in experiment [8], -5.13% (inactive). Also, the inhibition of aggregation in experiment [2] was -5.2% (inactive). Further, the nuclei count in experiment [2] is 92.4%; in experiment [3] it was 114%. In addition, the fluorescence slope in experiment [4] is -0.565 (inactive). Further, the NADPH fluorescence slope in experiment [5] is -3.8e-05 (inactive). The slope in experiment [6] was 0.00654 (inactive).
Regarding `CCOC(=O)c1cnn(-c2cc(C)nc3c(-c4ccccc4)c(C)nn23)c1N`, the cell count in experiment [1] came out at 645. The inhibition in experiment [1] is -7.8% (inactive); in experiment [3] it was -27.2% (inactive); in experiment [7], 14.6% (inactive); in experiment [8], 17.2% (inactive). Further, the inhibition of aggregation in experiment [2] was 7.9% (inactive). For the same compound, the values for the nuclei count in experiment [2] and in experiment [3] were 124% and 120%, respectively. The fluorescence slope in experiment [4] was -0.625 (inactive). Moreover, the NADPH fluorescence slope in experiment [5] was -3.2e-05 (inactive). For the same compound, in experiment [6], the slope is 0.00566 (inactive).
On to `CCOC(=O)c1c(N)sn(-c2ccccc2)c1=S`, for which, in experiment [1], the cell count was determined as 441. The inhibition in experiment [1] was -9.2% (inactive); in experiment [3] it was -55.1% (inactive); in experiment [7] it was 15.3% (inactive); in experiment [8] it was 20% (inactive). For the same compound, the inhibition of aggregation in experiment [2] was 5.4% (inactive). In addition, the figures for the nuclei count in experiment [2] and in experiment [3] were 114% and 112%, respectively. Moreover, the fluorescence slope in experiment [4] was -0.37 (inactive). In addition, the NADPH fluorescence slope in experiment [5] was -5.3e-05 (inactive). Also, the slope in experiment [6] was 0.00599 (inactive).
Turning to `FC(F)(F)c1cc(-c2ccccc2)nc(N2CCCCC2)n1`, in experiment [1], the cell count is 286. Also, the inhibition in experiment [1] is 3.3% (inactive); in experiment [3] it was -8.9% (inactive); in experiment [7] it was 12.9% (inactive); in experiment [8], 12.8% (inactive). The inhibition of aggregation in experiment [2] was 3.7% (inactive). For the same compound, the nuclei count in experiment [2] amounted to 100%; in experiment [3] it was 105%. In addition, the fluorescence slope in experiment [4] is -0.578 (inactive). In addition, the NADPH fluorescence slope in experiment [5] was -3.3e-05 (inactive). The slope in experiment [6] is 0.00434 (inactive).
`CCOc1cc(/C=N/n2cnnc2)cc(Br)c1O`: the cell count in experiment [1] came out at 819. For the same compound, the inhibition is 4.2% (inactive) in experiment [1], -30.9% (inactive) in experiment [3], 13.1% (inactive) in experiment [7] and 7.19% (inactive) in experiment [8]. Also, in experiment [2], the inhibition of aggregation was -15.3% (inactive). The nuclei count in experiment [2] was 100%; in experiment [3], 124%. For the same compound, the fluorescence slope in experiment [4] is -0.381 (inactive). In experiment [5], the NADPH fluorescence slope was -4.4e-06 (inactive). Besides, the slope in experiment [6] was 0.00481 (inactive).
Take `FC(F)(F)c1cc(-c2ccco2)nc(NCc2ccco2)n1`: the cell count in experiment [1] stood at 589. In addition, the inhibition was 14.6% (inactive) in experiment [1], -24.3% (inactive) in experiment [3], 14.2% (inactive) in experiment [7] and 13.8% (inactive) in experiment [8]. The inhibition of aggregation in experiment [2] is 28.3% (inactive). Also, the figures for the nuclei count in experiment [2] and in experiment [3] were 95.5% and 94.8%, respectively. Also, the fluorescence slope in experiment [4] was -0.194 (inactive). Also, in experiment [5], the NADPH fluorescence slope is -3e-05 (inactive). Moreover, in experiment [6], the slope is 0.00472 (inactive).
For `COc1ccccc1-n1c(-c2cccnc2)n[nH]c1=S`, the cell count in experiment [1] was found to be 204. In addition, the inhibition in experiment [1] is -4.8% (inactive); in experiment [3] it was -123% (inactive); in experiment [7], -0.823% (inactive); in experiment [8], -12.6% (inactive). Moreover, in experiment [2], the inhibition of aggregation is 17.2% (inactive). The values for the nuclei count in experiment [2] and in experiment [3] were 77% and 107%, respectively. Besides, the fluorescence slope in experiment [4] is -0.598 (inactive). For the same compound, the NADPH fluorescence slope in experiment [5] is -4.1e-06 (inactive). Moreover, the slope in experiment [6] was 0.0043 (inactive).
Consider `CCOC(=O)c1c(-c2ccc(C)o2)csc1NC(=O)COC(=O)c1cccs1`, for which the cell count in experiment [1] was 478. The inhibition in experiment [1] is -7.8% (inactive); in experiment [3] it was -41.5% (inactive); in experiment [7] it was 7.28% (inactive); in experiment [8] it was 15.5% (inactive). Besides, in experiment [2], the inhibition of aggregation is 10% (inactive). Further, the nuclei count in experiment [2] was 66.4%; in experiment [3], 113%. Moreover, the fluorescence slope in experiment [4] is -0.403 (inactive). Moreover, the NADPH fluorescence slope in experiment [5] is -5.7e-05 (inactive). Further, the slope in experiment [6] is 0.00798 (inactive).
With `Cc1ccccc1N(C)S(=O)(=O)c1ccc2[nH]cc(C(=O)NCC3CCCO3)c(=O)c2c1` (centres undefined), the cell count in experiment [1] was determined as 523. Further, the inhibition in experiment [1] was -20.4% (inactive); in experiment [3] it was -52.3% (inactive); in experiment [7], -1.58% (inactive); in experiment [8] it was 14.4% (inactive). Besides, the inhibition of aggregation in experiment [2] is 17.8% (inactive). For the same compound, the nuclei count in experiment [2] was found to be 55%; in experiment [3] it was 104%. Besides, in experiment [4], the fluorescence slope was -0.404 (inactive). Also, in experiment [5], the NADPH fluorescence slope was -4.2e-05 (inactive). Also, in experiment [6], the slope was 0.00343 (inactive).
`FC(F)(F)c1cc(-c2ccco2)nc(N2CCOCC2)n1`: the cell count in experiment [1] was 645. Further, the inhibition in experiment [1] was -8.5% (inactive); in experiment [3], -83.2% (inactive); in experiment [7] it was 16.2% (inactive); in experiment [8], 15.5% (inactive). In addition, the inhibition of aggregation in experiment [2] was -15% (inactive). Besides, the nuclei count is 89% in experiment [2] and 118% in experiment [3]. Moreover, the fluorescence slope in experiment [4] was -0.586 (inactive). Further, the NADPH fluorescence slope in experiment [5] is -1.4e-05 (inactive). Besides, in experiment [6], the slope was 0.00435 (inactive).
With `CC1(C)CC(=O)C2=C(C1)NC(=O)CC2c1ccc(N(CCC#N)CCC#N)cc1` (centres undefined), the cell count in experiment [1] came to 432. Further, the inhibition in experiment [1] is 5.9% (inactive); in experiment [3], 21.1% (inactive); in experiment [7] it was 1.16% (inactive); in experiment [8] it was 17.9% (inactive). For the same compound, in experiment [2], the inhibition of aggregation is -2.1% (inactive). In addition, the values for the nuclei count in experiment [2] and in experiment [3] were 109% and 116%, respectively. Besides, the fluorescence slope in experiment [4] is -0.376 (inactive). Also, the NADPH fluorescence slope in experiment [5] is 6.8e-05 (inactive). The slope in experiment [6] is 0.00771 (inactive).
